This note sets out measurements from PubChem BioAssay AID2732 (Emory University Molecular Libraries Screening Center, 2010).

Several values for one entry are separate records, joined by “and”; a condition that tells them apart may be missing. Identical values can stand only once. Out of some 220,000 compounds screened, about 8,200 (3.7%) were called active.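 How the source made its calls: active means compounds that reduced the stress-induced luciferase reporter signal by more than about 70% of percent inhibition (limit read from the data); inactive means the rest.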 The list comes from a sample in which actives are over-represented; it also holds similar structures and randomly drawn compounds.

The test can be described thus: blockers of ER-stress CHOP reporter expression – cell-based, unfolded protein response, luciferase reporter, primary screen (AID 2732).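 Further: 0% = tunicamycin plus vehicle and 100% = wells without tunicamycin.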 The following applies: CHO-K1 CHOP-promoter luciferase, tunicamycin-induced, 15-18 h; at 10 µM; hits give high values. On the technique in general: A reporter such as luciferase makes a cellular process visible.
For orientation: inhibition means the change of the read-out against control, counted positive when it falls. Regarding `O=C(Nc1ccc(S(=O)(=O)Nc2nccs2)cc1)c1cc(=O)[nH]c2ccccc12`, the inhibition is 19.9% (inactive).
For `CCOC(=O)c1ccc(N2C(=O)CC(N3CCN(C(=O)c4ccccc4)CC3)C2=O)cc1` (configuration not stated), the inhibition was 14.7% (inactive).
Next, `COc1ccc(CC(=O)Nc2ccc(-c3nnc(-c4ccc(C)cc4)o3)cc2)cc1`: 83.6% (active); `O=c1c(/C=N/O)coc2ccc(Cl)cc12`: 3.04% (inactive); `COC(=O)c1ccc(S(=O)(=O)N(CCO)Cc2ccccc2)n1C`: -4.99% (inactive).
Next, `Cc1ccc2nc(Nc3ncc4c(n3)CC(C)(C)CC4=O)nc(C)c2c1`: 7.17% (inactive); `Cc1ccccc1NC(=S)Nc1cccc([N+](=O)[O-])c1`: 4.63% (inactive); `Cc1ccc(OCc2nnc(NC(=O)OCC(C)C)s2)cc1`: 91% (active).
With `CCOC(=O)c1sc2nc(CSc3ccccc3)[nH]c(=O)c2c1C` the figure was 63.4% (inactive); with `COC(=O)c1sc(NC(=S)NC(=O)c2ccc(C)cc2)nc1C`, -2.37% (inactive); with `CCCCSc1nc2c(c(=O)n1CC)SC(C)C2` (configuration not stated), 97.1% (active).
`O=S(=O)(NC(=S)Nc1ccccc1)c1ccc(F)cc1`: the inhibition was -27.1% (inactive).
`CCN(CC(=O)Nc1cccc(S(N)(=O)=O)c1)Cc1nc2ccccc2c(=O)[nH]1`: the inhibition is -6.72% (inactive).
Next, `O=C(Nc1ccccc1)/C(=C/c1ccc([N+](=O)[O-])cc1)NC(=O)c1ccccc1`: 51.8% (inactive); `CCOC(=O)c1[nH]c2c(c1C)C(=O)CC(c1ccc(N(C)C)cc1)C2` (configuration not stated): 9.42% (inactive).
With `Oc1ccc(/C=N/N(Cc2ccccc2)c2ccccc2)cc1` the figure was 97.5% (active); with `CCn1c(=O)c([N+](=O)[O-])c(NCc2ccc3c(c2)OCO3)c2ccccc21`, 22.4% (inactive); with `CC(NCc1ccccc1OC1CCCC1)c1ccccc1` (configuration not stated), 11.4% (inactive).
Turning to `O=c1c(-c2ccccc2)coc2cc(O)ccc12`, the inhibition was 15.5% (inactive).
With `Cc1nn(-c2ccccc2)c(C)c1C(=O)OCC(=O)NC(=O)NC1CCCCC1` the figure was 71.2% (active); with `CCOC(=O)Cn1c(-c2cccnc2Cl)nc2ccccc21`, -1.12% (inactive); with `COc1ccc(N2CCN(c3ccc([N+](=O)[O-])nc3)CC2)cc1`, 10.8% (inactive).
With `Cn1c(=N)n(CC(O)c2cccs2)c2ccccc21` (configuration not stated) the figure was 14.4% (inactive); with `CCOC(=O)c1c(NC(=S)NC(=O)c2ccco2)sc2c1CCCC2`, 85% (active).
On to `COc1ccc(CCNC(=O)/C(C#N)=C2\N=C(NC(=O)c3cccs3)c3ccccc32)cc1`, for which the inhibition was 81.3% (active).
Next, `Cc1ccc(-n2ncc3c(=O)[nH]cnc32)c(C)c1`: 31.6% (inactive).
For the compound `Cn1nc(C(F)(F)F)cc1-c1ccc(/C=C(\C#N)C(=O)c2cccc(C(F)(F)F)c2)s1`, the inhibition was -6.02% (inactive).
With `C/C(Cc1ccccc1)=N\NC(=O)CNC(=O)c1ccccc1Cl` the figure was -14.9% (inactive).
With `CC(C)(C)C1C/C(=C/c2ccco2)C(=O)/C(=C/c2ccco2)C1` (configuration not stated) the figure was 108% (active).
With `Cc1[nH]c2ccccc2c1C(=O)COC(=O)C(C)C` the figure was 9.48% (inactive); with `Cc1ccsc1C(=O)OCC(=O)c1cc2ccccc2o1`, 67.4% (inactive).
For the compound `CCn1cc(C(=O)NCc2ccc3c(c2)OCO3)c2cc(OC)c(OC)cc2c1=O`, the inhibition was 33.4% (inactive).
On to `CC(C)=C1SC(N2CCN(c3ccc(C)c(Cl)c3)CC2)=NC1=O`, for which the inhibition was 23.3% (inactive).
Next, `COCCN(C(=S)Nc1cccc(Cl)c1C)C(C)c1ccco1` (configuration not stated): 42.5% (inactive); `COc1ccccc1-n1c(-c2cc(-c3ccco3)[nH]n2)n[nH]c1=S`: -7.77% (inactive); `O=c1c2ccccc2nc(CSc2nnnn2-c2ccccc2)n1-c1ccccc1`: 32.4% (inactive).
In the case of `O=C(CSc1ncn[nH]1)Nc1nc(-c2cccc([N+](=O)[O-])c2)cs1`, the inhibition was 7.63% (inactive).
On to `CCc1ccc2c(c1)C(c1ccc([N+](=O)[O-])cc1)=NNC(c1ccccc1)=N2`, for which the inhibition was 93.7% (active).
For `COc1ccc(C(C)=O)cc1COc1ccc(Cl)c(C)c1`, the inhibition is 5.12% (inactive).
With `COc1cccc(NC(=O)NCc2ccc(F)cc2)c1` the figure was 5.22% (inactive).
Next, `CC1(C)CCSC(/C=C/c2ccccc2)=N1`: -147% (inactive); `O=C(COc1ccccc1)NCCc1nc2ccccc2[nH]1`: -0.39% (inactive); `Cc1ccc(-c2nc(SCC(=O)Nc3ccccc3OC(F)F)c3c(C)c(C(=O)O)sc3n2)cc1`: 101% (active).
Regarding `CC(=O)c1ccc(NC(=O)Nc2ccc([N+](=O)[O-])cc2C)cc1`, the inhibition is 51.8% (inactive).
Next, `CC1=NN(C(=O)c2ccc(Br)cc2)C(O)(c2ccccc2)C1` (configuration not stated): 16.6% (inactive); `CSc1nc(C)nc(C2CC2)c1C#N`: 15.9% (inactive).
As for `COC(=O)c1noc(C)c1-c1ccnn1C(=O)c1ccc(Cl)cc1`, the inhibition was -0.96% (inactive).
Next, `OCCNc1nc2ccccc2n1-c1ncnc2sc3c(c12)CCC3`: 74.4% (active); `CC(=O)Nc1ccc(C(=O)CSc2nc3ccc(C)cc3[nH]2)cc1`: 37.2% (inactive); `CNCC(O)c1ccc(O)c(O)c1` (configuration not stated): -0.79% (inactive).
Next, `COc1ccc(Cl)cc1C(=O)NNC(=O)c1nc2nc(C)cc(C)n2n1`: 11.4% (inactive); `COc1ccc(NS(=O)(=O)c2ccc(Oc3c(C#N)cccc3C#N)cc2)cc1`: 54.8% (inactive); `CCOC(=O)c1c(C)[nH]c2c1-c1ccccc1C(=O)C2=O`: 108% (active).
Next, `Cn1c2ccccc2c(=O)c2c(=O)n(Cc3ccco3)c(COc3ccccc3)nc21`: -34.3% (inactive).
Turning to `O=C(Nc1ccccc1)N1CCN(C2c3ccccc3-c3ccccc32)CC1`, the inhibition is 12.3% (inactive).
Next, `O=c1[nH]c2ccccc2n2c(-c3ccccc3)nnc12`: 10.4% (inactive); `Cc1ccc2nc(-c3ccc(SCC(=O)Nc4cc(C)on4)nc3)[nH]c2c1`: 91.1% (active); `Cc1ccc(-c2noc(CSc3nnc(-c4ccncc4)n3-c3ccc(F)cc3)n2)cc1`: 35.3% (inactive).
With `O=C(Cn1c[n+](CC(=O)c2ccc([N+](=O)[O-])cc2)cn1)c1ccc([N+](=O)[O-])cc1` the figure was -15.2% (inactive) and -12.2% (inactive); with `O=C(Nc1ccc(CSc2ccccc2)cc1)c1ccc(CN2CCOCC2)cc1`, 79.5% (active); with `Cc1cccc(C(=O)NNC(=O)c2cccc([N+](=O)[O-])c2)c1`, 3.14% (inactive).
Next, `COc1ccc(NC(=O)COC(=O)CNC(=O)C2CCCCC2)cc1`: 9.71% (inactive).
For the compound `CCc1ccc(S(=O)(=O)NCC(O)COc2ccc(OC)cc2)cc1` (configuration not stated), the inhibition was 16.3% (inactive).
As to `COC(OC)c1ccnc(SCc2ccccc2Cl)n1`, the inhibition was 15.3% (inactive).
For `CCN(CC)C(=O)Oc1ccc(Br)cc1C(=O)Nc1ccc(F)c(Cl)c1`, the inhibition is -9.25% (inactive).
As to `Cc1ccc(S(=O)(=O)N(C)CC(=O)OCC(=O)Nc2ccccc2)cc1`, the inhibition is -0.65% (inactive).
As for `COc1ccc(NC(=S)Nc2ccccc2Cl)cn1`, the inhibition is 1.96% (inactive).
For `Cc1ccc(C(=O)c2c(NC(=O)c3ccncc3)sc3c2CCCC3)cc1`, the inhibition is 73.2% (active).
As for `Cc1ccc(-n2[nH]c(C)c(/C=N/N3C(=O)c4cccc5cccc(c45)C3=O)c2=O)cc1`, the inhibition was 36.5% (inactive).
Regarding `CC(=O)Nc1ccc(/C(C)=N/NC(=O)CN(c2ccccc2Br)S(C)(=O)=O)cc1`, the inhibition was 91.8% (active).
Next, `O=C(Nc1ccccc1)Nc1nnc(COc2ccccc2F)s1`: 9.53% (inactive); `Cn1cccc1/C=N/NC(=O)CNc1cccc2ccccc12`: 10.8% (inactive); `CCCNc1c(N)c(=O)c1=O`: 3.2% (inactive).
Next, `NC(=O)c1c(NC(=O)CSc2nnc(-c3ccco3)n2N)sc2c1CCCC2`: 22.2% (inactive); `Cc1nc2cc3c(cc2s1)OCO3`: 14% (inactive).
With `O=C(Nc1ccccc1Cl)/C(Cl)=C(\Cl)S(=O)c1ccccc1` (configuration not stated) the figure was 108% (active); with `CC(C)Cc1nc(Cl)c(C#N)c2c1CCC2`, 17.9% (inactive); with `Cc1ccc(NC(=O)Nc2cc(-c3ccccc3)nn2C)cc1Cl`, 7.85% (inactive).
Take `CNC(=O)c1csc(Cc2c(Cl)sc3ccc(Cl)cc23)n1`: the inhibition was 30.4% (inactive).
Take `Cc1nc(SCC(=O)c2ccccc2)c([N+](=O)[O-])[nH]1`: the inhibition is 7.53% (inactive).
In the case of `COc1ccc(NC(=O)CCN2C(=O)/C(=C/c3ccc4c(c3)OCO4)SC2=S)cc1`, the inhibition was -8.39% (inactive).
Next, `Cc1nn(Cc2ccccc2)c(C)c1C(=O)NCCN1C(=O)S/C(=C\c2ccc(F)cc2)C1=O`: 56.3% (inactive).
`CC(C)(C)C1CCC(OC(=O)CCC(=O)Nc2ccccc2)CC1` (configuration not stated): the inhibition was 71.5% (active).
As to `NC(=O)CC(NC(=O)Cc1cccc2ccccc12)c1ccc(NCc2cc(F)ccc2F)c([N+](=O)[O-])c1` (configuration not stated), the inhibition was 99.3% (active).
Next, `O=C(Nc1ccccc1C(=O)N1CCOCC1)c1ccc(CSc2ccccc2)cc1`: -8.2% (inactive); `CC(NS(=O)(=O)c1ccccc1)c1n[nH]c(=S)n1-c1ccccc1` (configuration not stated): 19.4% (inactive).
On to `COc1ccc2nc(NC(=O)NC3CCCCC3)sc2c1`, for which the inhibition is 26.1% (inactive).
With `Cc1ccccc1NC(=O)CNc1ccccc1N1CCCCC1` the figure was 89.1% (active); with `Cc1cc(-n2cnc(-c3cn(C)nc3C)n2)no1`, -11.3% (inactive).
With `O=C(Nc1ccccc1Cl)c1ccc2nsnc2c1` the figure was -20.7% (inactive); with `COc1ccc(NC(=O)C2=C(C)NC(=O)NC2c2ccccc2[N+](=O)[O-])cc1` (configuration not stated), -5.78% (inactive).
Next, `O=C(CCl)Nc1ccc(Sc2ccc(NC(=O)CCl)cc2)cc1`: 106% (active); `COCCOC(=O)C1=C(C)NC(=O)CC1c1cc2c(cc1Br)OCO2` (configuration not stated): -14.4% (inactive).
For `Cc1ccc(C(=O)NNc2ncnc3ccccc23)cc1`, the inhibition is 3.67% (inactive).
In the case of `C=CC1C(OC2OC(CO)C(O)C(O)C2O)OC=C(C(=O)OC)C1CC1CC(=O)CC(CC(=O)CCc2ccc(O)cc2)O1` (configuration not stated), the inhibition was 7.57% (inactive).
With `CC(=O)Oc1ccccc1C(=O)Nc1ncc([N+](=O)[O-])s1` the figure was 72.1% (active); with `Cc1ccc(CC(=O)Nc2ccc(OC(F)F)c(Cl)c2)cc1C`, 62% (inactive).
